Data on 88 compounds can be found in published antibiotic growth screens (doi:10.1016/j.cell.2020.01.021).

Over roughly 2,300 compounds, “relative growth” has its median near 1; the lowest 2% begin near 0.046. A selection follows.

The assay has as its system E. coli BW25113. The assay is described as follows: relative growth (fraction of control); higher = less inhibition. As to conditions: 50 µM.
`CNCC(O)c1ccc(O)c(O)c1.O=C(O)C(O)C(O)C(=O)O` (stereo not drawn) came in with a relative growth of 1.17.
`CCOC(=O)C(CCc1ccccc1)NC(C)C(=O)N1CCCC1C(=O)O.O=C(O)C=CC(=O)O` (stereo not drawn) came in with a relative growth of 1.07.
The same measure for `COCCCOc1cc(CC(CC(N)C(O)CC(C(=O)NCC(C)(C)C(N)=O)C(C)C)C(C)C)ccc1OC.O=C(O)C=CC(=O)O` (stereo not drawn): 0.978; for `C#CCCCCCCCCCCCC(O)CC(O)CO.C=CCCCCCCCCCCCC(O)CC(O)CO` (stereo not drawn): 0.979; for `COc1ccc(CN(CCN(C)C)c2ccccn2)cc1.O=C(O)C=CC(=O)O`: 1.09.
The figure for `CN1CCC(=C2c3ccccc3CCc3sccc32)CC1.O=C(O)CC(O)C(=O)O` is 1.07; for `CC(C)=CCCC(C)C1CCC2(C)C3=C(CCC12C)C1(C)CCC(O)C(C)(C)C1CC3` (stereo not drawn) it is 0.918.
The figure for `CCC1OC(=O)C(C)C(OC2CC(C)(OC)C(O)C(C)O2)C(C)C(OC2OC(C)CC(N(C)C)C2O)C(C)(O)CC(C)C(=O)C(C)C(O)C1(C)O` (stereo not drawn) is 0.394; for `C[N+]1(CCCCC[N+]2(C)CCCC2)CCCC1.O=C([O-])C(O)C(O)C(=O)O.O=C([O-])C(O)C(O)C(=O)O` it is 0.992; for `OCC(O)C(O)C(O)CO` (stereo not drawn) it is 0.987.
Regarding `CN(C)CCOC(C)(c1ccccc1)c1ccccn1.O=C(O)CCC(=O)O` (stereo not drawn), the relative growth is 0.787.
As for `CN(C)CCC(c1ccccc1)c1ccccn1.O=C(O)C=CC(=O)O` (stereo not drawn), the relative growth is 0.966.
In the case of `O=c1ccc2ccccc2o1`, the relative growth turned out to be 1.09.
The figure for `CN(C)CCOC(c1ccc(Cl)cc1)c1ccccn1.O=C(O)C=CC(=O)O` (stereo not drawn) is 0.986; for `NC(CO)(CO)CO.O=C(c1ccccc1)c1ccc2n1CCC2C(=O)O` (stereo not drawn) it is 0.914; for `CCN(CC)CCc1nc(-c2ccccc2)no1.O=C(O)CC(O)(CC(=O)O)C(=O)O` it is 0.968.
The figure for `CC(C)NCC(O)COc1ccc(COCCOC(C)C)cc1.O=C(O)C=CC(=O)O` (stereo not drawn) is 1.04.
Turning to `CN1CCCC1CCOC(C)(c1ccccc1)c1ccc(Cl)cc1.O=C(O)C=CC(=O)O` (stereo not drawn), the relative growth amounted to 1.01.
Regarding `CN1CCCC1c1cccnc1.O=C(O)C(O)C(O)C(=O)O.O=C(O)C(O)C(O)C(=O)O` (stereo not drawn), the relative growth is 1.14.
Compound `C[N+](C)(C)CCO.Cn1c(=O)c2[n-]cnc2n(C)c1=O` registered a relative growth of 1.06.
As to `CN(C)CCOc1ccc(C(=C(CCCl)c2ccccc2)c2ccccc2)cc1.O=C(O)CC(O)(CC(=O)O)C(=O)O`, the relative growth was 0.722.
The figure for `Cc1c(OCC(F)(F)F)ccnc1CS(=O)c1nc2ccccc2[nH]1` (stereo not drawn) is 1.01; for `NCC(O)c1ccc(O)c(O)c1.O=C(O)C(O)C(O)C(=O)O` (stereo not drawn) it is 1.12; for `CN(C)CCC(c1ccc(Br)cc1)c1ccccn1.O=C(O)C=CC(=O)O` (stereo not drawn) it is 1.04.
As for `COc1ccc2c3c1OC1CC(O)C=CC31CCN(C)C2` (stereo not drawn), the relative growth came to 0.936.
`CN1CCCN=C1C=Cc1cccc(O)c1.O=C(O)c1cc2ccccc2c(Cc2c(O)c(C(=O)O)cc3ccccc23)c1O`: the relative growth stood at 1.1.
The figure for `C=C1C2CCC3(C)C(c4ccoc4)OC(=O)CC13OC1CC(O)C(C)(C)C(CC(=O)OC)C12C` (stereo not drawn) [3alpha-HYDROXY-3-DEOXYANGOLENSIC ACID METHYL ESTER] is 1.03.
Take `OCC(O)C(O)CO` (stereo not drawn): the relative growth turned out to be 0.882.
The same measure for `Cl.NC(=O)CCC(N)C(=O)O` (stereo not drawn): 1.03.
`CCN(CCCc1ccccc1)CCCc1ccccc1.O=C(O)CC(O)(CC(=O)O)C(=O)O`: the relative growth was determined as 0.881.
Compound `CN(C)CC(c1ccc(O)cc1)C1(O)CCCCC1.O=C(O)CCC(=O)O` (stereo not drawn) returned a relative growth of 1.14.
Regarding `CC1=C(C(=O)O)N2C(=O)C(NC(=O)C(N)c3ccccc3)C2SC1` (stereo not drawn), the relative growth was determined as 1.03.
On to `O=C(O)C=CC(=O)O.OCCOCCN1CCN(C2=Nc3ccccc3Sc3ccccc32)CC1`, for which the relative growth is 0.3.
`CC1CC2C3CCC4=CC(=O)C=CC4(C)C3(F)C(O)CC2(C)C1(O)C(=O)CO` (stereo not drawn): the relative growth came out at 0.933.
Take `C1CCC(C(CC2CCCCN2)C2CCCCC2)CC1.O=C(O)C=CC(=O)O` (stereo not drawn): the relative growth is 0.52.
For the compound `CCN1CCCC1CNC(=O)c1cc(S(N)(=O)=O)ccc1OC` (stereo not drawn), the relative growth was determined as 1.04.
Compound `CC12CCC(CC1)C(C)(C)O2` displayed a relative growth of 1.06.
`Cc1ccccc1C(OCCN(C)C)c1ccccc1.O=C(O)CC(O)(CC(=O)O)C(=O)O` (stereo not drawn) yielded a relative growth of 1.01.
The compound `COCCCCC(=NOCCN)c1ccc(C(F)(F)F)cc1.O=C(O)C=CC(=O)O` registered a relative growth of 0.949.
On to `Nc1nc(N)nc(-c2cc(Cl)ccc2Cl)n1.O=C(O)C=CC(=O)O`, for which the relative growth turned out to be 1.04.
In turn, `CC(N)C(O)c1cccc(O)c1.O=C(O)C(O)C(O)C(=O)O` (stereo not drawn) had a relative growth of 0.957.
Turning to `Cc1ccc(S(=O)(=O)O)cc1.NC1CCN(c2nc3c(cc2F)c(=O)c(C(=O)O)cn3-c2ccc(F)cc2F)C1.O` (stereo not drawn), the relative growth worked out at 0.0925.
In turn, `C=CC1=C(C)c2cc3[nH]c(cc4nc(cc5[nH]c(cc1n2)c(C)c5CCC(=O)O)C(CCC(=O)O)=C4C)c(C)c3C=C` came in with a relative growth of 2.63.
The same measure for `CNC(C)C1CCC(N)C(OC2C(N)CC(N)C(OC3OCC(C)(O)C(NC)C3O)C2O)O1.O=S(=O)(O)O` (stereo not drawn): 0.786.
The figure for `Cc1cc(C=Cc2ccc3cc(N(C)C)ccc3[n+]2C)c(C)n1-c1ccccc1.O=C([O-])c1cc2ccccc2c(Cc2c(O)c(C(=O)O)cc3ccccc23)c1O` is 0.996.
`CC(C)Cc1ccc(C(C)C(=O)O)cc1` (stereo not drawn) returned a relative growth of 0.933.
The same measure for `CCN(CC)C(=O)N1CCN(C)CC1.O=C(O)CC(O)(CC(=O)O)C(=O)O`: 1.1.
The same measure for `O=C(O)c1cc2ccccc2c(Cc2c(O)c(C(=O)O)cc3ccccc23)c1O.OCCOCCN1CCN(C(c2ccccc2)c2ccc(Cl)cc2)CC1`: 1.17.
The figure for `CC(CN(C)C)CN1c2ccccc2CCc2ccccc21.O=C(O)C=CC(=O)O` (stereo not drawn) is 1.01; for `CCCCCCCCCCCCCCCC(=O)NCCO` it is 1.06; for `COC1C(C(=O)O)OC(C)C(O)C1O.COC1OC(C(=O)O)C(O)C(O)C1O` (stereo not drawn) [ALGINIC ACID [Mol Wt ~200,000; monomers shown]] it is 0.862.
For the compound `CN1CCC(=C2c3ccccc3CC(=O)c3sccc32)CC1.O=C(O)C=CC(=O)O`, the relative growth stood at 1.03.
The figure for `C=CC1CN2CCC1CC2C(O)c1ccnc2ccc(OC)cc12.O=C(O)C(O)C(O)C(O)C(O)CO` (stereo not drawn) is 0.949; for `CC(=O)c1ccc2c(c1)N(CCCN(C)C)c1ccccc1S2.O=C(O)C=CC(=O)O` it is 0.983.
Take `CC1OC(OC2C(O)CC(OC3C(O)CC(OC4CCC5(C)C(CCC6C5CC(O)C5(C)C(C7=CC(=O)OC7)CCC65O)C4)OC3C)OC2C)CC(O)C1O` (stereo not drawn): the relative growth was 1.13.
Turning to `Cl.Cl.O=C(O)COCCN1CCN(C(c2ccccc2)c2ccc(Cl)cc2)CC1` (stereo not drawn), the relative growth amounted to 0.982.
As for `C[N+](C)(C)CC(O)CC(=O)[O-]` (stereo not drawn), the relative growth was 0.989.
The same measure for `CCOC(=O)C1=C(COCCN)NC(C)=C(C(=O)OC)C1c1ccccc1Cl.O=S(=O)(O)c1ccccc1` (stereo not drawn): 0.929; for `COCCc1ccc(OCC(O)CNC(C)C)cc1.O=C(O)C(O)C(O)C(=O)O` (stereo not drawn): 1.17; for `COC1C(O)C(O)C(O)C(O)C1O` (stereo not drawn): 0.97.
The same measure for `COc1cccc2c1C(=O)c1c(O)c3c(c(O)c1C2=O)CC(O)(C(=O)CO)CC3OC1CC(N)C(O)C(C)O1` (stereo not drawn): 1.02.
The same measure for `Cn1c(=O)c2[nH]cnc2n(C)c1=O`: 1.07; for `CN1CCC(=C2c3ccccc3Sc3ccccc32)CC1.O=C(O)C=CC(=O)O`: 0.967; for `CC[N+](CC)(CC(=O)Nc1c(C)cccc1C)Cc1ccccc1.O=C([O-])c1ccccc1`: 1.01.
In turn, `O=c1[nH]cc(F)c(=O)[nH]1` gave a relative growth of 0.475.
Turning to `COc1ccc(CC2c3cc(OC)c(OC)cc3CC[N+]2(C)CCC(=O)OCCCCCOC(=O)CC[N+]2(C)CCc3cc(OC)c(OC)cc3C2Cc2ccc(OC)c(OC)c2)cc1OC.O=S(=O)([O-])c1ccccc1.O=S(=O)([O-])c1ccccc1` (stereo not drawn), the relative growth amounted to 0.995.
The figure for `CCN(CC)CCOc1ccc(C(=C(Cl)c2ccccc2)c2ccccc2)cc1.O=C(O)CC(O)(CC(=O)O)C(=O)O` is 0.86; for `CCOC(=O)Nc1ccc(NCc2ccc(F)cc2)nc1N.O=C(O)C=CC(=O)O` it is 0.989.
The figure for `Cc1cc2nc3c(=O)[nH]c(=O)nc-3n(CC(O)C(O)C(O)COP(=O)([O-])O)c2cc1C.[Na+]` (stereo not drawn) is 0.981.
The figure for `CCC(C)C1OC2(CCC1C)CC1CC(CC=C(C)C(OC3CC(OC)C(OC4CC(OC)C(O)C(C)O4)C(C)O3)C(C)C=CC=C3COC4C(O)C(C)=CC(C(=O)O1)C34O)O2` (stereo not drawn) is 0.874; for `CN(C)CCOC(c1ccccc1)c1ccccc1.Cn1c(=O)c2[nH]c(Cl)nc2n(C)c1=O` it is 0.0491.
For the compound `Cn1c(=O)cc(N2CCCC(N)C2)n(Cc2ccccc2C#N)c1=O.O=C(O)c1ccccc1` (stereo not drawn), the relative growth is 1.05.
The compound `O.OCC(O)C(O)C(OC1OC(CO)C(O)C(O)C1O)C(O)CO` (stereo not drawn) gave a relative growth of 0.993.
Compound `CC12CCC3c4ccc(O)cc4CCC3C1CC(O)C2O` (stereo not drawn) had a relative growth of 1.07.
The same measure for `CC(CN(C)C)CN1c2ccccc2Sc2ccccc21.O=C(O)C(O)C(O)C(=O)O` (stereo not drawn): 0.971; for `CC(=O)NCC(=O)O.CC(=O)NCC(=O)O.N=C(N)c1ccc(N=NNc2ccc(C(=N)N)cc2)cc1`: 1.01.
In the case of `CCOCC(O)COc1ccc(NC(=O)CC[S+](C)C)cc1.Cc1ccc(S(=O)(=O)[O-])cc1` (stereo not drawn), the relative growth was found to be 1.09.
`O=C(O)CC(O)(CC(=O)O)C(=O)O` registered a relative growth of 1.02.
The figure for `CN(CCOc1ccc(CC2SC(=O)NC2=O)cc1)c1ccccn1.O=C(O)C=CC(=O)O` (stereo not drawn) is 0.921; for `CC(C)C(=O)Oc1ccc(CO)cc1C(CCN(C(C)C)C(C)C)c1ccccc1.O=C(O)C=CC(=O)O` (stereo not drawn) it is 0.804.
The same measure for `C[n+]1cc2c3c(ccc2c2ccc4cc5c(cc4c21)OCO5)OCO3.[Cl-]`: 0.639; for `CC(CCC(=O)O)C1CCC2C3C(O)CC4CC(O)CCC4(C)C3CCC12C` (stereo not drawn): 0.976.
`CCOCCn1c(N2CCCN(C)CC2)nc2ccccc21.O=C(O)C=CC(=O)O.O=C(O)C=CC(=O)O` registered a relative growth of 1.11.
The same measure for `NCC1OC(OC2C(N)CC(N)C(OC3OC(CO)C(O)C(N)C3O)C2O)C(O)C(O)C1O.O=S(=O)(O)O` (stereo not drawn): 0.935.
The same measure for `CC(C)(C)NCC(O)COc1nsnc1N1CCOCC1.O=C(O)C=CC(=O)O` (stereo not drawn): 0.974.
In turn, `CCCc1nn(C)c2c(=O)[nH]c(-c3cc(S(=O)(=O)N4CCN(C)CC4)ccc3OCC)nc12.O=C(O)CC(O)(CC(=O)O)C(=O)O` returned a relative growth of 0.963.
In turn, `C[N+](C)(CCOc1ccccc1)Cc1ccccc1.O=C([O-])c1cc2ccccc2cc1O` returned a relative growth of 0.93.
With `COc1cccc2c1C(=O)c1c(O)c3c(c(O)c1C2=O)CC(O)(C(=O)CO)CC3OC1CC(N)C(O)C(C)O1.Cl` (stereo not drawn), the relative growth is 1.02.
